Results: PubChem BioAssay
“And” between values parts separate entries of the source, which are not always exact repeats. Identical values can stand only once. Results filed as inconclusive are left out. The source made the active and inactive calls.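 Rule for the calls, unless noted: active = normalized viability below 100% at a tested concentration; inactive = the rest.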

Legend:
[1] = viability loss in pontine glioma line – cell-based, SU-DIPG-XXV, MIPE5.0, CellTiter-Glo, qHTS, dose response (AID 1347065; cut-off not given, nearly all actives have AC50 up to about 26 µM;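 note: cells exposed to compound for 48 hours before ATP readout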); conditions: CellTiter-Glo ATP luminescence
[2] = SU-DIPG-VI glioma cell viability, MIPE4.0 library, CellTiter-Glo luminescence, qHTS (AID 1347066; cut-off not given, nearly all actives have AC50 up to about 30 µM;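 note: cells exposed to compound for 48 hours before readout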); conditions: CellTiter-Glo ATP luminescence
[3] = JHH-DIPG-1 glioma cell viability, MIPE5.0 library, CellTiter-Glo luminescence, qHTS (AID 1347067; cut-off not given, nearly all actives have AC50 up to about 26 µM;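 note: cells exposed to compound for 48 hours before readout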); conditions: JHH-DIPG-1 glioma viability, CellTiter-Glo ATP luminescence
[4] = SU-DIPG-XXV glioma cell viability, MIPE5.0 library, qHTS (AID 1347068; cut-off not given, nearly all actives have IC50 up to about 30 µM;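 for IC50: cells exposed to compound for 48 hours before viability readout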)
[5] = phospholipid biosynthesis inhibitors in animal cells, primary screen, cell-based, LOPAC library, screen 4 (AID 1347384; call rule not given here); conditions: phospholipid biosynthesis inhibition screen, at 10 µM
[6] = survival rescue of mitochondrial mutant cells in low glucose, primary screen, MELAS cybrids, Rieske KO mouse fibroblasts, CellTiter-Glo (AID 1508586;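 active = mean z-score across replicates of 1.96 or higher in either the MELAS or the Rieske mutant cell line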;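 note: z relative to plate mean and SD of compound and empty wells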)
[7] = target: NAD(+) hydrolase SARM1 (Homo sapiens) (UniProt Q6SZW1); assay: SARM1 TIR NADase inhibitors, cell lysate, NAD-Glo luminescence (AID 1508614;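 active = compound whose remaining NAD level is above about 45 nM, limit read from the data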;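 note: higher remaining NAD means stronger inhibition of SARM1 NADase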); conditions: SAM-TIR HEK293T lysate NADase, at 1 µM, stronger effect = higher value
[8] = target: Mitogen-activated protein kinase 7 (Homo sapiens) (UniProt Q13164); assay: ERK5 transactivation activators in reporter cells, primary screen, cell-based, HTS (AID 1508626;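 active = luciferase signal above three times the same-plate solvent-only control wells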;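 note: luciferase driven by Gal4-ERK5 fusion binding five Gal4 sites before minimal TATA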); conditions: HeLa Gal4-ERK5 transactivation, 18 h, at 5 µM, stronger effect = higher value
[9] = viability rescue of complex I mutant cybrids, primary screen, cell-based, galactose medium, ATP luminescence (AID 1645843;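 active = z-score of at least 1.8 in each of two replicates, scored against plate mean and spread of sample wells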;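 note: positive z means more ATP and so rescue of galactose-driven cybrid death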); conditions: complex I mutant cybrid cells, 72 h, stronger effect = higher value
[10] = LFS_MB_P medulloblastoma growth inhibition, cell-based, chromothripsis tumors, cisplatin or BGB combos (AID 1671449; in the data active = inhibition above about 80%;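 note: cells exposed for 96 hours; 0% = vehicle DMSO and 100% = killing by high DMSO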); conditions: LFS_MB_P medulloblastoma cells
[11] = HDN33 neuroblastoma growth inhibition, cell-based, chromothripsis tumors, cisplatin or BGB combos (AID 1671450; in the data active = inhibition above about 80%;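 note: cells exposed to compound for four days; 0% = vehicle DMSO and 100% = cell killing by high DMSO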); conditions: HDN33 neuroblastoma cells, stronger effect = higher value
[12] = ICB984 medulloblastoma cell growth inhibition, synergistic combos for chromothripsis tumors, cisplatin or BGB combos (AID 1671451; call rule not given here;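 note: cells exposed for 96 hours before readout; 0% = vehicle DMSO and 100% = killing by high DMSO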); conditions: ICB984 medulloblastoma cells, drug combinations, stronger effect = higher value
[13] = LFS_MB_1R medulloblastoma cell growth inhibition, synergistic combos for chromothripsis tumors, cisplatin or BGB combos (AID 1671452; in the data active = inhibition above about 80%;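 note: cells exposed for 96 hours before readout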); conditions: LFS_MB_1R medulloblastoma cells, stronger effect = higher value
[14] = HTB85 osteosarcoma cell growth inhibition, synergistic combos for chromothripsis tumors, BGB or cisplatin IC20 combos (AID 1671453; in the data active = inhibition above about 80%;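 note: cells exposed for 96 hours before readout; 0% = vehicle DMSO and 100% = high DMSO killing control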); conditions: HTB85 osteosarcoma cells, drug combinations, stronger effect = higher value
[15] = CRL2098 osteosarcoma cell growth inhibition, synergistic combos for chromothripsis tumors, BGB or cisplatin IC20 combos (AID 1671454; in the data active = inhibition above about 80%;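 note: cells exposed for 96 h before readout; 0% = vehicle DMSO and 100% = killing by high DMSO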); conditions: CRL2098 osteosarcoma cells, drug combinations, stronger effect = higher value
[16] = HD-MB03 medulloblastoma cell growth inhibition, synergistic combos for chromothripsis tumors, BGB or cisplatin IC20 combos (AID 1671455; in the data active = inhibition above about 83%;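 note: 0% = vehicle DMSO and 100% = high DMSO as cytotoxic control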); conditions: HD-MB03 medulloblastoma cells, stronger effect = higher value
[17] = modifiers of HSF1 nuclear foci, imaging, Selleck Cancer Library (AID 1347162; in the data active = plate-normalised HSF1 focus index below about 0.46); conditions: human cells, at 10 µM; SSMD: measured here: HSF1 foci SSMD mean; cell count: measured here: cell number; plate-normalised HSF1 focus index: stronger effect = lower value
[18] = ovarian cancer cell viability with rucaparib, profiling panel, oncology-focused library, rucaparib conditional (AID 1508598); conditions: patient-derived ovarian cancer cells, CellTiter-Glo viability, 144 h, stronger effect = lower value
[19] = measured here: combination with BGB IC40, at 0.05 µM

Sequence of Mitogen-activated protein kinase 7 (Homo sapiens) (Q13164 whole entry, looked up, the tested form may be a part): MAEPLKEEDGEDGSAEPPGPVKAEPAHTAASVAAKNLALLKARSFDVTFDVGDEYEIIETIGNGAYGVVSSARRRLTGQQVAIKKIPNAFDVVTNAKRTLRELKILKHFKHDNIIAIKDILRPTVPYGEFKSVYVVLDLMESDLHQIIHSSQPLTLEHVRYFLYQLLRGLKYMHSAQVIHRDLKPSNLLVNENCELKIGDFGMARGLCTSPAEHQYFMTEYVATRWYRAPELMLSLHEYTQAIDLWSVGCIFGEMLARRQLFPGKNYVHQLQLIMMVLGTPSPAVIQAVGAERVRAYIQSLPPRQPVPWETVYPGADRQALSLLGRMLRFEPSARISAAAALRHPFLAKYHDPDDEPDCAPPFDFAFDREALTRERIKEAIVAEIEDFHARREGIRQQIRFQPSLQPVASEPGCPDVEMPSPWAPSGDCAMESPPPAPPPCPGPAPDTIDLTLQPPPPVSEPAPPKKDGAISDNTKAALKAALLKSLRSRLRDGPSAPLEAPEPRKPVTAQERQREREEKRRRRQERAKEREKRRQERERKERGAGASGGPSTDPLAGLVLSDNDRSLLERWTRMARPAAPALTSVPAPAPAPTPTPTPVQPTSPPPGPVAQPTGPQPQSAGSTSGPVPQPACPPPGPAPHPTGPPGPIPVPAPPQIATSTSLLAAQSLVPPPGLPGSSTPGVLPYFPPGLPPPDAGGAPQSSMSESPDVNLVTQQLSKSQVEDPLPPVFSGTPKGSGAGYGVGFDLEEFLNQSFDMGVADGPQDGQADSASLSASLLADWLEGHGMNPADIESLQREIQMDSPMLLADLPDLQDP
Sequence of NAD(+) hydrolase SARM1 (Homo sapiens) (Q6SZW1 whole entry, looked up, the tested form may be a part): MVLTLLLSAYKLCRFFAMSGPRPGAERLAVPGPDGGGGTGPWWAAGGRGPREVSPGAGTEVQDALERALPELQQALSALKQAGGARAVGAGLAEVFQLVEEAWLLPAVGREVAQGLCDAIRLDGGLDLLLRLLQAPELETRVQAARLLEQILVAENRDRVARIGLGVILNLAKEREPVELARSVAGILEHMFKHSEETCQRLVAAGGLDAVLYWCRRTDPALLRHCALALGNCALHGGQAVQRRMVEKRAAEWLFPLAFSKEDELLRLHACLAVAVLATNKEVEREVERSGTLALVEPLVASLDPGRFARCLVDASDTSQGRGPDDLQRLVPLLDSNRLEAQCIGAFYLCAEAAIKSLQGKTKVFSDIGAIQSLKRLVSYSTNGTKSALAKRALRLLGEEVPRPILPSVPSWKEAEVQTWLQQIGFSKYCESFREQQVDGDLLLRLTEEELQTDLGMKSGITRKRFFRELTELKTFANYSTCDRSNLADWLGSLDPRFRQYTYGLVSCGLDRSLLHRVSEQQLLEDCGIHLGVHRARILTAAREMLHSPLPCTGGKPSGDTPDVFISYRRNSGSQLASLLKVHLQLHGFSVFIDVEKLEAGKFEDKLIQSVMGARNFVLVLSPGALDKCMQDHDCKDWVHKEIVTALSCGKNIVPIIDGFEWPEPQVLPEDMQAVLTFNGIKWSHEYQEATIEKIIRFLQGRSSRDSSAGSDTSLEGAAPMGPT

In the case of `CCn1cc(C(=O)O)c(=O)c2cc(F)c(N3CCNC(C)C3)c(F)c21` (stereo not drawn), the outcome [1] is reported as “inactive”, the outcome [2] is reported as “inactive” and the outcome [3] is reported as “inactive”. For the same molecule, the outcome [4] was “inactive”, the outcome [5] was “inactive” and the z-score ([6]; MELAS cybrid survival, CellTiter-Glo 48 h, stronger effect = higher value) was -0.544 (inactive) and -0.435 (inactive). The z-score ([6]; Rieske KO mouse fibroblast survival, CellTiter-Glo 72 h) was 0.167 and 0.141, the remaining NAD [7] was 10 nM (inactive) and the luciferase signal [8] was 36 AU (inactive). The z-score [9] was 0.475 (inactive) and -0.065 (inactive), the inhibition ([10]; at 0.5 µM, stronger effect = higher value) was -15.3% (inactive) and -10.6% (inactive) and the inhibition ([10]; measured here: combination with BGB IC20, at 0.005 µM) was -5.89% and -31.7%. For the same molecule, the inhibition ([10]; measured here: combination with BGB IC40, at 0.005 µM) was -27.7% and -17%, the inhibition [10, 19] was -32.7% and -10.2% and the inhibition ([10]; measured here: combination with cisplatin, at 0.5 µM, stronger effect = higher value) was -27.9% and -16%. The inhibition ([10]; measured here: combination with cisplatin, at 5 µM, stronger effect = higher value) was -19.1% and -19.2%, the inhibition ([11]; BGB combo, at 5 µM) was -42.8% and -11.5% and the inhibition ([11]; at 0.5 µM) was -39.6% (inactive) and -19.9% (inactive). The inhibition ([11]; cisplatin combo, at 5 µM) was -22.1% and -6.52%, the inhibition ([11]; measured here: with BGB IC20 combination, at 0.5 µM) was -33.5% and -33.9% and the inhibition ([11]; measured here: with cisplatin IC20 combination, at 0.5 µM) was -40.2% and -6.39%. For the same molecule, the inhibition ([11]; single agent, at 5 µM) was -51.7% and -21.7%, the inhibition ([12]; BGB IC20 combo, at 0.005 µM) was -2.68% and 6.83% and the inhibition ([12]; BGB IC40 combo, at 0.005 µM) was -5.47% and -12.9%. The inhibition ([12]; BGB IC40 combo, at 0.05 µM) was -30.9% and -16.1%, the inhibition ([12]; at 0.5 µM) was -32.8% (inactive) and -22.8% (inactive) and the inhibition ([12]; cisplatin combo, at 0.05 µM) was -34.5% and -19.4%. The inhibition ([12]; cisplatin combo, at 0.5 µM) was -41.4% and -25.5%, the inhibition ([12]; cisplatin combo, at 5 µM) was -38.8% and -8.31% and the inhibition ([12]; measured here: 5 uM single agent, at 5 µM) was -28.6% and -13.7%. The inhibition ([13]; at 0.5 µM) was -35.3% (inactive) and -9.61% (inactive), the inhibition [13, 19] was -24.9% and -19.8% and the inhibition ([13]; measured here: combination with cisplatin, at 0.5 µM) was -39.3% and -32.8%. For the same molecule, the inhibition ([13]; measured here: combination with cisplatin, at 5 µM) was -53.1% and -17.8%, the inhibition ([14]; at 0.5 µM) was -42.2% (inactive) and 22% (inactive) and the inhibition ([14]; measured here: with BGB IC20, at 0.5 µM) was -50.9% and 58.5%. The inhibition ([14]; measured here: with BGB IC20, at 5 µM) was -41.8% and 56%, the inhibition ([14]; measured here: with cisplatin IC20, at 0.5 µM) was -43.1% and 12.8% and the inhibition ([14]; measured here: with cisplatin IC20, at 5 µM) was -15.2% and -22.2%. The inhibition ([14]; single agent, at 5 µM) was -37.9% and -11.7%, the inhibition ([15]; at 0.5 µM) was -101% (inactive) and -12.1% (inactive) and the inhibition ([15]; measured here: combination with BGB at IC20, at 0.5 µM) was -94% and -48.1%. For the same molecule, the inhibition ([15]; measured here: combination with cisplatin at IC20, at 0.5 µM) was -123% and -10.4%, the inhibition ([16]; at 0.5 µM) was -11.4% (inactive) and -9.63% (inactive) and the inhibition ([16]; measured here: combo with BGB at IC20, at 0.5 µM) was -10.9% and -2.68%. The inhibition ([16]; measured here: combo with cisplatin at IC20, at 0.5 µM) was -12.2% and -16.4%.

With `Cc1cc2c(C(C)C)c(O)c(O)c(C=O)c2c(O)c1-c1c(C)cc2c(C(C)C)c(O)c(O)c(C=O)c2c1O` the AC50 [1] was 7.42 µM (active), the AC50 [2] was 8.33 µM (active) and the AC50 [3] was 2.95 µM (active). For the same molecule, the IC50 [4] was 23.5 µM (active), the SSMD [17] was -10.3 and the cell count [17] was 5460. For the same molecule, the plate-normalised HSF1 focus index [17] was 0.468 (active), the outcome [5] was “inactive” and the viability ([18]; at 0.000305 µM, OCI-C5x cells, with rucaparib 10 µM, 100% = cells with rucaparib alone) was 113% (inactive). For the same molecule, the viability ([18]; at 0.000305 µM, OCI-C5x cells, without rucaparib) was 130% (inactive), the viability ([18]; at 0.000305 µM, OCI-P5x cells, with rucaparib 20 µM, 100% = cells with rucaparib alone) was 95.4% (active) and the viability ([18]; at 0.000305 µM, OCI-P5x cells, without rucaparib) was 103% (inactive). The viability ([18]; at 0.00122 µM, OCI-C5x cells, with rucaparib 10 µM, 100% = cells with rucaparib alone) was 115% (inactive), the viability ([18]; at 0.00122 µM, OCI-C5x cells, without rucaparib) was 120% (inactive) and the viability ([18]; at 0.00122 µM, OCI-P5x cells, with rucaparib 20 µM, 100% = cells with rucaparib alone) was 95.6% (active). The viability ([18]; at 0.00122 µM, OCI-P5x cells, without rucaparib) was 104% (inactive), the viability ([18]; at 0.00488 µM, OCI-C5x cells, with rucaparib 10 µM, 100% = cells with rucaparib alone) was 119% (inactive) and the viability ([18]; at 0.00488 µM, OCI-C5x cells, without rucaparib) was 131% (inactive). For the same molecule, the viability ([18]; at 0.00488 µM, OCI-P5x cells, with rucaparib 20 µM, 100% = cells with rucaparib alone) was 96.5% (active), the viability ([18]; at 0.00488 µM, OCI-P5x cells, without rucaparib) was 108% (inactive) and the viability ([18]; at 0.0195 µM, OCI-C5x cells, with rucaparib 10 µM, 100% = cells with rucaparib alone) was 113% (inactive). For the same molecule, the viability ([18]; at 0.0195 µM, OCI-C5x cells, without rucaparib) was 134% (inactive), the viability ([18]; at 0.0195 µM, OCI-P5x cells, with rucaparib 20 µM, 100% = cells with rucaparib alone) was 101% (inactive) and the viability ([18]; at 0.0195 µM, OCI-P5x cells, without rucaparib) was 112% (inactive). The viability ([18]; at 0.0781 µM, OCI-C5x cells, with rucaparib 10 µM, 100% = cells with rucaparib alone) was 110% (inactive), the viability ([18]; at 0.0781 µM, OCI-C5x cells, without rucaparib) was 123% (inactive) and the viability ([18]; at 0.0781 µM, OCI-P5x cells, with rucaparib 20 µM, 100% = cells with rucaparib alone) was 108% (inactive). For the same molecule, the viability ([18]; at 0.0781 µM, OCI-P5x cells, without rucaparib) was 116% (inactive), the viability ([18]; at 0.313 µM, OCI-C5x cells, with rucaparib 10 µM, 100% = cells with rucaparib alone) was 128% (inactive) and the viability ([18]; at 0.313 µM, OCI-C5x cells, without rucaparib) was 144% (inactive). For the same molecule, the viability ([18]; at 0.313 µM, OCI-P5x cells, with rucaparib 20 µM, 100% = cells with rucaparib alone) was 107% (inactive), the viability ([18]; at 0.313 µM, OCI-P5x cells, without rucaparib) was 113% (inactive) and the viability ([18]; at 1.25 µM, OCI-C5x cells, with rucaparib 10 µM, 100% = cells with rucaparib alone) was 110% (inactive). For the same molecule, the viability ([18]; at 1.25 µM, OCI-C5x cells, without rucaparib) was 148% (inactive), the viability ([18]; at 1.25 µM, OCI-P5x cells, with rucaparib 20 µM, 100% = cells with rucaparib alone) was 95.9% (active) and the viability ([18]; at 1.25 µM, OCI-P5x cells, without rucaparib) was 110% (inactive). The viability ([18]; at 5 µM, OCI-C5x cells, with rucaparib 10 µM, 100% = cells with rucaparib alone) was 130% (inactive), the viability ([18]; at 5 µM, OCI-C5x cells, without rucaparib) was 156% (inactive) and the viability ([18]; at 5 µM, OCI-P5x cells, with rucaparib 20 µM, 100% = cells with rucaparib alone) was 89.5% (active). For the same molecule, the viability ([18]; at 5 µM, OCI-P5x cells, without rucaparib) was 106% (inactive), the luciferase signal [8] was 28 AU (inactive) and the z-score [9] was -1.29 (inactive) and -0.705 (inactive).
